# Screening results from PubChem.
# ER stress surv: ER stress cell death inhibition. relative survival (cellular ATP), % at 15 µg/mL (by protocol). 48,000 tested, 0.33% active. CSM14.1 thapsigargin ER stress survival, ATP luminescence;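 active = survival measured by cellular ATP above 50% at 15 µg/ml in the first screen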;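 note: cell death triggered by about 15 µM thapsigargin; ATP read 24 h after thapsigargin was added; plate controls were thapsigargin with DMSO for no effect and DMSO without thapsigargin for full effect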
# * hit, by the source's call. The entries come from a sample that favours hits as a whole.
SMILES,ER stress surv
COc1ccc(C(=O)Nc2ccc(C)cc2C)cc1OC,1
Cc1ccc(C2CC(C(F)(F)F)n3ncc(C(=O)N(Cc4ccccc4)Cc4ccccc4)c3N2)cc1 (stereo unspecified),4
CC1=NN(c2ccccc2)C(=O)/C1=C\c1c(O)n(-c2ccc(C)cc2)[nH]c1=O,-8
CC1=NN(c2cccc(C(=O)O)c2)C(=O)/C1=C\c1ccc(O)c([N+](=O)[O-])c1,2
O=C(O)CN1C(=O)c2cccc3c(I)cc(Br)c1c23,10
Cc1nnc(SCC(=O)N2c3ccccc3C(C)(c3ccc(Br)cc3)CC2(C)C)s1 (stereo unspecified),-2
O=C1NC(=O)C(=Cc2cn(CCOc3ccc(Br)cc3)c3ccccc23)C(=O)N1,1
NC(=O)c1c(NC(=O)C23CC4CC(CC(C4)C2)C3)sc2c1CCCCCC2,11
COc1ccc(OC)c(NC(=S)NC(=O)c2ccc(Cl)cc2)c1,6
CC(C)C1S/C(=N/N=C/c2ccc(O)cc2)NC1=O (stereo unspecified),4
O=C(Nc1ncccn1)c1ccc([N+](=O)[O-])o1,65*
COc1cccc(CN2CCN(C(=O)c3cccc(F)c3)CC2)c1OC,7
O=C(COc1ccc2ccccc2c1)Nc1cccc(NC(=O)c2ccc(Cl)cc2Cl)c1,50*
CC(C)CCNC1=CC(=O)CC(c2ccccc2)C1 (stereo unspecified),-1
O=C(Nc1ccc(F)cc1)Nc1ccccc1C(=O)OCc1ccccc1F,3
COc1ccc(CC(=O)N2CCN(c3cccc(Cl)c3)CC2)cc1OC,7
COc1cc2ccccc2cc1C(=O)Nc1cccc(-c2nc3ncccc3o2)c1,4
Cc1cc(OCC(=O)N2CCN(c3ccccc3)CC2)ccc1Br,-1
Cc1ccnc(NC(=O)C(c2ccccc2)c2ccccc2)c1,86*
O=C(c1ccc([N+](=O)[O-])cc1)N1CCN(Cc2cccnc2)CC1,-8
COc1ccc(C(=O)N2CCN(Cc3cc(OC)c(OC)c(OC)c3)CC2)cc1OC,-1
O=C1CC(c2ccc3c(c2)OCO3)CC2=C1C(c1ccc(C(F)(F)F)cc1)Nc1ccccc1N2 (stereo unspecified),122*
Cc1ccnc(NS(=O)(=O)c2ccc(NC(=O)c3c(-c4ccccc4)noc3C)cc2)n1,10
COc1cccc(CN2CCN(C(=O)c3ccccc3)CC2)c1OC,-2
CC(C)CN1C(=O)c2ccc(C(=O)Nc3cc(Cl)ccc3C(=O)O)cc2C1=O,0
SMILES,ER stress surv
COc1ccc(/C=N/OCC(=O)N2CCN(C(c3ccccc3)c3ccccc3)CC2)cc1OC,116*
CC1=C(C(=O)OCC2CCCO2)C(c2cccc([N+](=O)[O-])c2)NC(=O)N1 (stereo unspecified),2
O=C1CC(c2ccc(Cl)cc2)CC2=C1C(c1ccccc1[N+](=O)[O-])Nc1ccccc1N2 (stereo unspecified),26
CCN(CC)c1ccc(/C=C2/C(=O)NN(c3ccc(C)cc3)C2=O)c(O)c1,6
CCOC(=O)c1c(-c2ccccc2)csc1NC(=O)C(C)C,10
COc1ccc(C(=O)N2c3ccccc3N(Cc3ccccc3)C(=O)C2(C)C)cc1,110*
COc1cc(OC)c(OC)cc1CN1CCN(Cc2cccnc2)CC1,7
COc1cc(Cl)cc(/C=N/NC(=O)/C(=C\c2ccc3c(c2)OCO3)NC(=O)c2ccccc2)c1O,5
O=C(C1CC1c1ccccc1)N1CCN(C(c2ccccc2)c2ccccc2)CC1 (stereo unspecified),104*
NC(=O)c1ccccc1N=Cc1cccc([N+](=O)[O-])c1,1
COc1ccccc1C(NC(=O)Cc1ccccc1)c1ccc2cccnc2c1O (stereo unspecified),13
COC(=O)C1=C(C)N(C)C(C)=C(C(=O)OC)C1c1ccc(Cl)c(Cl)c1,-1
CCOC(=O)CNS(=O)(=O)c1ccc(F)cc1,12
COc1ccc(CC(=O)NCc2ccccc2Cl)cc1OC,-2
CCOc1ccc(C2Nc3ccccc3NC3=C2C(=O)CC(c2ccc(OC)cc2)C3)cc1OC (stereo unspecified),5
Cc1ccc(N(Cc2ccc(C(=O)N/N=C/c3cc(Br)c(C)o3)cc2)S(C)(=O)=O)cc1C,80*
COc1cccc(CN2CCN(C(=O)c3ccc(-c4ccccc4)cc3)CC2)c1OC,113*
C(#Cc1ccccc1)CN1CCN(CC#Cc2ccccc2)CC1,5
COc1ccc(C2Nc3ccccc3NC3=C2C(=O)CC(c2ccccc2)C3)cc1 (stereo unspecified),22
CN(C)c1ccc(/C=N/Nc2cc(N3CCOCC3)ncn2)cc1,2
COc1cc(C2Nc3ccccc3NC3=C2C(=O)CC(c2ccc(Cl)cc2)C3)cc(OC)c1OC (stereo unspecified),-1
COc1ccc(C2CC(=O)C3=C(C2)Nc2ccccc2NC3c2ccc(-c3ccccc3)cc2)cc1OC (stereo unspecified),6
C#CCn1cc(/C=C2\C(=O)NC(=O)N(c3ccc(Cl)cc3)C2=O)c2ccccc21,3
